Assay results published in the supplement of paper PMC6555819.

System: VDR:RXRa (NR concentration 270 nM, RXRa partner concentration 90 nM)
Experiment: PBM binding z-score (relative to random genomic background probes); higher = stronger binding; sequences stand for … in GC…GCGATTGACAGCGTAGAATGAAGG
Method: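 Protein-binding microarray (Agilent 4x180K custom design, double-stranded 60-nt probes: 5' GC cap, 34-nt variable region, 24-nt constant primer region; full probe sequence given). Purified or IVT nuclear receptor:RXRα heterodimers (3:1 NR:RXRα, mostly 270:90 nM) or homodimers were incubated for 1 h in PBS with 2% milk and no ligand, then detected with Alexa488 antibodies. Fluorescence from o1-orientation probes (~5 replicates averaged) was converted to z-scores against 500 random hg19 background probes. Variable regions are seed direct-repeat (DR0–DR5) sites, all their single-nucleotide variants and half-site ablations.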

Going from ATATGTAGGTTAGCTGGGGTCGTTCAGACTAGGC to ATCTCTAGGTAACCAAATTCAGTGAATGCCGAAC, the PBM binding z-score falls from 4.67 to 0.296.

First: CCGACTGGGGCACGGTTACCATAACGCACAGCCA
Second: CGACCAAGGTCAGAGAGGTCAGTGAATGCCGAGT
The PBM binding z-score of the first is lower: -0.636 for the first, 7.47 for the second.

Compared with CGGCCAAGGTCAATGCTAGGTCAGTGAAAGCATT, CCTTACGGGTCACTGAAAGGTTATAGCATTTGGA is lower in PBM binding z-score: 4.95 for the first, 4.52 for the second.

Going from TCATATAGGTAAATGCTAGGTGAAAGTTCGATCT to TTACCAAGGTGAAAGGTCCTTGATGCACGCCTTG, the PBM binding z-score falls from 1.22 to 0.75.

Going from TCTTGTAGATCAATAGGGGTTAAGAAAGTGCGCT to CTACCAAGGTGAACAAGGTAGTTGATTACTATTC, the PBM binding z-score falls from 2.64 to 1.45.

First: CCTACTGGGCCATCAGGTCATTCATATCAACGTT
Second: TCTATTAGTTGATTAGGGCCACCGAAACAGCGGA
The PBM binding z-score of the first is higher: 1.67 for the first, 0.782 for the second.

Going from CCTACTGGGCCAGCAGGTCATTGATATCAACGTT to CAAACTAGATCAAAGGTCAAAGTCGAGCCAACCA, the PBM binding z-score rises from 1.26 to 4.93.

Going from ACTAGCAGGCCAGGGGTCACTCAAGATTAGTCCG to AATACATGGTCATCGTAGGCCAGAGTACGCACAG, the PBM binding z-score falls from 4.42 to 0.347.

First: TCTCGGGGGACACGAAGGTCAGAGCTTTCCAGAG
Second: GCTTGTAGATCAAGGTAAAGAAAGACTAAGCTAA
The PBM binding z-score of the first is higher: 3.72 for the first, -0.118 for the second.

Compared with ATGTCTAGGTAACCAAGTTCAGTGAATGCCGAAC, TCGAGAAGGTTAGTCGGGGCATTCAGCCAACATA is lower in PBM binding z-score: 3.97 for the first, 3.71 for the second.

Going from CTCGAAAGGTCGGTTGAGATGAGTATACGGATAA to CGTCCAAGGTCAGCAGTTCAGTGAAAGCGACGTG, the PBM binding z-score rises from 0.961 to 3.56.

First: GATACAGGGTCAAGTCCAGAGTACGCGTATTGAT
Second: CTCGAAAGGTCGGCTGAGGTGAGTATACGGATAA
The PBM binding z-score of the first is higher: 4.66 for the first, 2.95 for the second.

Going from TCTAGTTGGTCAAAGGTCACACAATCGAAATGCG to CCTAGTTGGTCAAGGTCAAACACGCTATAGGTAC, the PBM binding z-score falls from 5.52 to 4.47.

Compared with ATATGTAGGTTAGATGGGGTCATTCAGACTAGGC, CGCCAAAGTTCAACTAAGGTAACGTAAAGCACGC is lower in PBM binding z-score: 6.54 for the first, 4.9 for the second.

First: CCTACTGGGCCCAGGTCATTGATCAGTCAAAGCA
Second: CAGCCTAGGTCAGGACCAGTATAGGAGGAACGTT
The PBM binding z-score of the first is higher: 1.7 for the first, 0.522 for the second.

Going from TTACCAAGGTGAAGGTAGTTGATCCCTCTGTAGA to CAAACTGGGTCAAGGTCAAAGTCGGTTTGTGCCA, the PBM binding z-score rises from 0.0573 to 5.18.

Compared with GCTAGTTGGGCAGTAAAAGGTCACACACCGGTCG, ACCGAAAGGTCGACGAGGTGAGTATACACCGTTT is higher in PBM binding z-score: 3.62 for the first, 5.14 for the second.

Going from GCTAGTTGGTCAGTAAAAGGTCAAACACCGGTCG to ATCTCTAGGTAAAACTTCAGTGAATCCCGAGGAT, the PBM binding z-score falls from 4.29 to -0.0846.

Going from TTACCAAGGTGAGCTGAGGTCGTTGTTCCAACTC to AGTCAAAGTTCAGGATGAGGTAACGTAAAGCACG, the PBM binding z-score falls from 4.15 to 2.88.

Compared with GATGCAGGGTCAGCTAGAGGCCAGAGTATGGAAA, TCTTGTAGATCAAAGGTTAAGCAAGCCGAAGCCT is lower in PBM binding z-score: 3.11 for the first, 1.65 for the second.
